ADAM10 inh: human ADAM10 inhibitors, primary screen, biochemical, QFRET, HTS | recombinant ADAM10, EDANS/DABCYL FRET peptide cleavage, 3 h | inhibition, % at 7 µM | hit rate 0.62% among 370,000 | Disintegrin and metalloproteinase domain-containing protein 10 (Homo sapiens), O14672;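 active means inhibition above a per-campaign cutoff equal to the mean of compounds falling between control-based bounds plus 3 SD, cut at about 20% in these data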;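 further: 0% = DMSO wells while the 100% control is not disclosed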
KLK7 zymogen act: proKLK7 zymogen activators, primary screen, biochemical, fluorescence intensity. activation, % at 7 µM. purified proKLK7, EDANS-DABCYL substrate fluorescence; 100% is mature enzyme control, 0% vehicle. hit rate 0.9% among 370,000. Kallikrein-7 (Homo sapiens), P49862;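 active means activation above the mean of all tested compounds plus 3 SD, computed per campaign excluding outliers beyond control limits, cut at about 13% in these data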
NR3A LBD binder: binders of NR3A ligand-binding domain, primary screen, biophysical, differential scanning fluorimetry, uHTS | Tm shift relative to glycine control, % at 25 µM | hit rate 2.5% among 340,000 | Glutamate receptor ionotropic, NMDA 3A (GRIN3A) ligand-binding domain | NR3A LBD differential scanning fluorimetry, Tm shift; 0% = protein alone, 100% = glycine-bound protein | AID 1259313, 2017;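 active means melting temperature shift of at least 10% of the positive control shift, at one fixed dose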
FAS TE block: FAS thioesterase domain inhibitors, primary screen, biochemical, fluorescence intensity, uHTS; Fatty acid synthase (Homo sapiens), P49327; recombinant FAS-TE, OMFH fluorogenic substrate, fluorescence endpoint; inhibition, % at 15 µM; hit rate 0.67% among 360,000;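 active means compounds whose normalised, plate-corrected inhibition of enzyme fluorescence in the single-dose primary screen is 50% or more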;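 further: 0% = DMSO with enzyme and 100% = substrate without enzyme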
ADAM17 inh: ADAM17 inhibitors, primary screen, biochemical, QFRET; recombinant ADAM17, EDANS/DABCYL FRET peptide cleavage; inhibition, % at 6.95 µM; hit rate 0.83% among 370,000;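 active means inhibition above the mean of compounds lying between control limits plus 3 SD, set per campaign, cut at about 8.5% in these data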;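 further: 0% = DMSO-only wells as the low control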
* = called active by the depositor; . = not tested or not shown. This is a sample that favours compounds with a hit; in the whole collection about 4.6% have one here.

SMILES	ADAM10 inh	KLK7 zymogen act	NR3A LBD binder	FAS TE block	ADAM17 inh
O=C(/C=C/c1ccco1)NC(=S)Nc1nc(-c2ccc(Cl)cc2)cs1	6	-1	129*	8	-1
CN(CCO)c1cccc2c1S(=O)(=O)N(Cc1cn(Cc3cccc(C(F)(F)F)c3)nn1)Cc1ccccc1O2	-9	0	.	.	1
O=C1C=C(c2ccc(-c3ccccc3)cc2)C[C@@H](c2ccc(Cl)cc2)C1	-13	-1	1	29	-4
Cn1nc(C(=O)N2CCN(S(=O)(=O)c3ccccc3)CC2)c2ccccc2c1=O	10	-1	12*	-9	2
Cc1cccc(NC(=S)NC(NC(=O)OCc2ccccc2)C(Cl)(Cl)Cl)c1 (centres undefined)	7	0	27*	4	-2
Clc1ccc(Nc2nc(-c3ccncc3)cs2)cc1	0	0	10*	-9	-3
COC(=O)[C@]12C[C@H](CC(=O)NCc3ccc(OC)c(OC)c3)C(=O)N(CCc3ccc(OC)c(OC)c3)C1=C[C@H](COCc1ccccc1)O[C@@H]2C	4	0	.	.	-4
O=C(Nc1nnc(C2=COCCO2)o1)c1cccc([N+](=O)[O-])c1	2	0	2	-4	-2
CCCCOc1ccc(/C=N/NC(=O)c2csc(C)c2C)cc1	7	0	28*	29	-1
COc1ccc(NC(=O)N2CCCC(c3nc(-c4ccc(C(C)C)cc4)no3)C2)cc1 (centres undefined)	25*	1	-8	26	11*
COc1cccc(CNC(=O)[C@H]2CCCN2C(=O)[C@H]2CCCN2C(=O)OC(C)(C)C)c1	0	0	.	.	0
CCOC(=O)CSc1nnc(Cc2ccccc2)n1-c1cccc(Cl)c1	.	.	733*	-1	.
C[C@@H]1CCCCO[C@H](CN(C)C(=O)Nc2ccc(C(F)(F)F)cc2)[C@@H](C)CN([C@H](C)CO)C(=O)c2cc(NC(=O)Nc3ccc4c(c3)OCO4)ccc2O1	6	-1	.	2	3
Cc1cc(C2N=C(N)Nc3nc4ccccc4n32)c(C)n1-c1ccccc1Cl (centres undefined)	-5	0	12*	-6	2
O=C(N[C@H](Cc1ccccc1)C(=O)N1CCN(c2ccc(Cl)cn2)CC1)[C@H]1O[C@@H](n2ccc(=O)[nH]c2=O)[C@H](O)[C@@H]1O	-72	1	.	.	-18
O=C(Nc1ccc(Cl)c(S(=O)(=O)Nc2ccccc2Cl)c1)c1cccs1	14	0	31*	19	3
NC(=S)N/N=C/c1c[nH]c2ccc(OCc3ccccc3)cc12	.	.	10*	-3	.
O=C(O)c1c(C(=O)O)c(-c2ccc(Br)cc2)n2c1CSC2	-19	0	14*	-1	-4
N#Cc1nc(COc2ccc(-c3ccccc3)cc2)oc1NCCCN1CCOCC1	-2	0	-9	12	-2
N#Cc1c(N)n(-c2ccccc2)c(=O)c2cc([N+](=O)[O-])ccc12	-2	-1	25*	18	-3
COc1ccc(OC)c(NC(=O)c2ccccc2N(Cc2ccccc2)C(=O)C(C)Cl)c1 (centres undefined)	-53	0	.	.	-8
CCOc1ccc(NC(=O)CN(C)CC(=O)Nc2ccccc2SC)cc1OCC	-3	0	18*	-8	-2
O=C(N/N=C/c1ccc([N+](=O)[O-])o1)C(=O)Nc1ccc(C(=O)O)cc1	1	1	-1	-8	0
O=C(Nc1cccc(C(F)(F)F)c1)OC1CC2CC1[C@H]1CCCCN1[C@H]2Cc1ccccc1 (some centres undefined)	-3	0	.	.	-2
CC(C)(C)S(=O)(=O)N1C[C@@H]2CC(=O)C=C2[C@H]1CCO	1	0	.	.	5
SMILES	ADAM10 inh	KLK7 zymogen act	NR3A LBD binder	FAS TE block	ADAM17 inh
Cn1c(SCC(=O)Nc2cccc(F)c2)nnc1-c1cc2ccccc2o1	-3	0	11*	-4	0
CCNc1nc(Cl)nc(-c2cn(-c3ccccc3)c3ccccc23)n1	-46	-3	12*	0	-20
C=CCNc1ccc2c(c1)OC[C@H](CC(C)C)NS2(=O)=O	-10	0	.	.	-4
COc1ccc(Br)cc1CNC(=O)CCN1C(=O)COc2ccccc21	-2	0	23*	0	-5
COc1ccc(/C=N/Nc2nc(NCc3ccco3)nc(Nc3ccc(OC)cc3)n2)cc1	1	-1	18*	15	4
CCCCCc1ccc(NC(=O)O[C@@H]2CC[C@@]34CCCN3C(=O)CCC[C@H]4C2)cc1	11	.	.	.	5
COC(=O)[C@]12C[C@H](CC(=O)NCC34CC5CC(CC(C5)C3)C4)C(=O)N(CCc3ccc(OC)c(OC)c3)C1=C[C@H](C(C)(C)C)O[C@@H]2C	16	0	.	.	6
Cc1c(Cl)cccc1NC(=O)COC(=O)CCc1nc2ccccc2n1-c1ccccc1	13	0	25*	6	5
O=C(O)c1ccccc1NS(=O)(=O)c1ccc(N/N=C/c2ccc(O)c(O)c2)c([N+](=O)[O-])c1	12	0	16*	37	7
COc1ccc(CCNCC(=O)Nc2ccc(C(=O)N3CCCCC3)cc2)cc1	-6	0	20*	-2	-2
CC(C)(C)NC(=O)C(c1ccncc1)N(C(=O)Cn1nnc(-c2ccc(F)cc2)n1)c1ccccc1F (centres undefined)	-3	0	-1	-6	0
Cc1cccc(NC(=O)c2ccc(NC(=O)c3ccccc3Br)cc2)c1	14	1	27*	8	2
COCC(=O)N1[C@H](CO)[C@@H](c2ccc(-c3cccnc3)cc2)[C@H]1CN(C)S(=O)(=O)c1ccccc1[N+](=O)[O-]	-3	0	.	.	-1
O=C(Nc1cccc2c1[nH]c(=O)c1ccccc12)C(F)(F)F	-23	-1	.	-10	-6
CCc1ccc(-n2nc3ccc(NC(=O)c4ccc5c(c4)OCO5)cc3n2)cc1	-13	0	15*	0	-6
CCCC1CCC2(CCCN2CCOC(=O)Nc2cccc(Cl)c2)CC1 (centres undefined)	2	.	.	.	0
O=C(N/N=C/c1c[nH]c2ccccc12)c1ccc2c(c1)OCCO2	1	0	11*	-2	-2
O=C(CCCN1C(=O)/C(=C/c2ccccc2Cl)SC1=S)NNC(=O)c1ccccc1	-4	0	5	37	-1
COC(=O)c1cn[nH]c1NC(=S)Nc1ccc(Cl)c(Cl)c1	2	0	11*	-167	-1
O=C(CN1C(=O)CCSc2ccccc21)Nc1cccc(Cl)c1F	-6	0	.	.	-1

Assay outcomes (PubChem)
